Of roughly 8,800 targets only a part is listed; those with a hit were picked by preference. About 0.5% of all pairs of compound and target were hits.
Tests used:
Assay in all cases: log2 fold change, soluble protein after heating vs DMSO (PISA); higher = thermal stabilisation; K562 lysate, 10 uM; active = over 0.2 and 3.5 SD of the protein, either way, in both replicates (recomputed)
[1] = compound: CCn1c(C(=O)N(C2CC2)C2CC2)cc2c3c(ncn3C)c(Nc3cc(C)n(C)n3)nc21
Summary of the method: (§1)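 A 30 min treatment with 10 μM compound was applied to crude K562 extract at 1 mg/mL protein in PBS pH 7.4 with 1 mM MgCl2. Heating for 3 min spanned 48°C-58°C, after which aliquots were pooled, adjusted to 0.5% NP-40 at 4°C and spun at 21,000xg for 90 min. TMTpro 16plex LC-MS/MS of the supernatant, with channel sums equalised, gave values recorded as log-two fold change in thermal stability against solvent controls, from duplicates.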

saracatinib = compound: CN1CCN(CCOc2cc(OC3CCOCC3)c3c(Nc4c(Cl)ccc5c4OCO5)ncnc3c2)CC1 [saracatinib]
Summary of the method: as §1

sotrastaurin = compound: CN1CCN(c2nc(C3=C(c4c[nH]c5ccccc45)C(=O)NC3=O)c3ccccc3n2)CC1 [sotrastaurin]
Summary of the method: as §1

Tubastatin A = compound: CN1CCc2c(c3ccccc3n2Cc2ccc(C(=O)NO)cc2)C1 [Tubastatin A]
Summary of the method: as §1

[2] = compound: CNC(=O)C1=CC=CC=C1NC2=NC(=NC=C2Cl)NC3=C(C=C(C=C3)N4CCOCC4)OC
Summary of the method: as §1

[3] = compound: CNc1nc(-c2ccc3c(N)n[nH]c3c2)cc(N2C[C@@H](C(=O)NC3CCCCC3)CC[C@H]2C)n1
Summary of the method: as §1

vemurafenib = compound: CCCS(=O)(=O)Nc1ccc(F)c(C(=O)c2c[nH]c3ncc(-c4ccc(Cl)cc4)cc23)c1F [vemurafenib]
Summary of the method: as §1

barasertib = compound: CCN(CCCOc1ccc2c(Nc3cc(CC(=O)Nc4cccc(F)c4)[nH]n3)ncnc2c1)CCOP(=O)(O)O [barasertib]
Summary of the method: as §1

[4] = compound: CC[C@@H]1C(=O)N(C)c2cnc(Nc3ccc(C(=O)NC4CCN(C)CC4)cc3OC)nc2N1C1CCCC1
Summary of the method: as §1

[5] = compound: CCn1cc(-c2ccnc3[nH]c(-c4cccc(CN(C)C)c4)cc23)c(-c2ccc(NC(=O)N(C)C)cc2)n1
Summary of the method: as §1

[6] = compound: CN1CCC(CNc2ccc3ncc(-c4cccc(OC(F)(F)F)c4)n3n2)CC1
Summary of the method: as §1

alvocidib = compound: CN1CC[C@H](c2c(O)cc(O)c3c(=O)cc(-c4ccccc4Cl)oc23)[C@H](O)C1 [alvocidib]
Summary of the method: as §1

defactinib = compound: CNC(=O)c1ccc(Nc2ncc(C(F)(F)F)c(NCc3nccnc3N(C)S(C)(=O)=O)n2)cc1 [defactinib]
Summary of the method: as §1

encorafenib = compound: COC(=O)N[C@@H](C)CNc1nccc(-c2cn(C(C)C)nc2-c2cc(Cl)cc(NS(C)(=O)=O)c2F)n1 [encorafenib]
Summary of the method: as §1

[7] = compound: COC(=O)[C@H](CCSC)NC(=O)C1=C(C=C(C=C1)NC[C@H](CS)N)C2=CC=CC=C2
Summary of the method: as §1

alisertib = compound: COc1cc(Nc2ncc3c(n2)-c2ccc(Cl)cc2C(c2c(F)cccc2OC)=NC3)ccc1C(=O)O [alisertib]
Summary of the method: as §1

gefitinib = compound: COc1cc2ncnc(Nc3ccc(F)c(Cl)c3)c2cc1OCCCN1CCOCC1 [gefitinib]
Summary of the method: as §1

[8] = compound: CCCS(=O)(=O)Nc1ccc(F)c(C(=O)c2c[nH]c3ncc(Cl)cc23)c1F
Summary of the method: as §1

volasertib = compound: CC[C@@H]1C(=O)N(C)c2cnc(Nc3ccc(C(=O)N[C@H]4CC[C@H](N5CCN(CC6CC6)CC5)CC4)cc3OC)nc2N1C(C)C [volasertib]
Summary of the method: as §1

[9] = compound: COc1cc2nc(-c3cc(F)ccc3O)nc(N[C@@H]3CNC[C@H]3C(C)(C)O)c2cc1OC
Summary of the method: as §1

Measured: log2 fold change

ZNF281 (UniProt Q9Y2X9)
inactive: [1] 0.011 | saracatinib -0.069 | sotrastaurin 0.028 | Tubastatin A -0.16 | [2] 0.025 | [3] 0.095

WAC isoform 5 (UniProt Q9BTA9)
Sequence of UniProt Q9BTA9 (Q9BTA9 whole entry, looked up): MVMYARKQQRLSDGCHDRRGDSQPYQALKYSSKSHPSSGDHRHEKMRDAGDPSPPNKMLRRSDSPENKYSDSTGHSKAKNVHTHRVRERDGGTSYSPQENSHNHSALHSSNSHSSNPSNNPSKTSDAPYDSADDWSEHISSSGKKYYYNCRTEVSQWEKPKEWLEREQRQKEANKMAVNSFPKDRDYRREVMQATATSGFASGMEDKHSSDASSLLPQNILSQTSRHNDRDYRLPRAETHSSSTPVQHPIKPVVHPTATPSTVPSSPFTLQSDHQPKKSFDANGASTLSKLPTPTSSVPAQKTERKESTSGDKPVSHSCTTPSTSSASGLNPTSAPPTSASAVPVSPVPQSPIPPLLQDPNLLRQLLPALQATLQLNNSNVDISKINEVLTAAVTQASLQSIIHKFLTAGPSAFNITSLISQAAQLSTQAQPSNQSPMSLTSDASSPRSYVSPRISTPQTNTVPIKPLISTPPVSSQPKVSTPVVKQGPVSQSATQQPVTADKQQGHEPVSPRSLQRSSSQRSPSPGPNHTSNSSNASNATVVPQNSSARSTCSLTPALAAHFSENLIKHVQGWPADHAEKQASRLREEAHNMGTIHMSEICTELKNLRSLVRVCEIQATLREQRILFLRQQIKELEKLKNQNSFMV
inactive: [1] 0.047 | saracatinib -0.078 | Tubastatin A -0.119 | [2] -0.359 | [3] -0.117

ZSWIM8 isoform 4 (UniProt A7E2V4)
Sequence of UniProt A7E2V4 (A7E2V4 whole entry, looked up): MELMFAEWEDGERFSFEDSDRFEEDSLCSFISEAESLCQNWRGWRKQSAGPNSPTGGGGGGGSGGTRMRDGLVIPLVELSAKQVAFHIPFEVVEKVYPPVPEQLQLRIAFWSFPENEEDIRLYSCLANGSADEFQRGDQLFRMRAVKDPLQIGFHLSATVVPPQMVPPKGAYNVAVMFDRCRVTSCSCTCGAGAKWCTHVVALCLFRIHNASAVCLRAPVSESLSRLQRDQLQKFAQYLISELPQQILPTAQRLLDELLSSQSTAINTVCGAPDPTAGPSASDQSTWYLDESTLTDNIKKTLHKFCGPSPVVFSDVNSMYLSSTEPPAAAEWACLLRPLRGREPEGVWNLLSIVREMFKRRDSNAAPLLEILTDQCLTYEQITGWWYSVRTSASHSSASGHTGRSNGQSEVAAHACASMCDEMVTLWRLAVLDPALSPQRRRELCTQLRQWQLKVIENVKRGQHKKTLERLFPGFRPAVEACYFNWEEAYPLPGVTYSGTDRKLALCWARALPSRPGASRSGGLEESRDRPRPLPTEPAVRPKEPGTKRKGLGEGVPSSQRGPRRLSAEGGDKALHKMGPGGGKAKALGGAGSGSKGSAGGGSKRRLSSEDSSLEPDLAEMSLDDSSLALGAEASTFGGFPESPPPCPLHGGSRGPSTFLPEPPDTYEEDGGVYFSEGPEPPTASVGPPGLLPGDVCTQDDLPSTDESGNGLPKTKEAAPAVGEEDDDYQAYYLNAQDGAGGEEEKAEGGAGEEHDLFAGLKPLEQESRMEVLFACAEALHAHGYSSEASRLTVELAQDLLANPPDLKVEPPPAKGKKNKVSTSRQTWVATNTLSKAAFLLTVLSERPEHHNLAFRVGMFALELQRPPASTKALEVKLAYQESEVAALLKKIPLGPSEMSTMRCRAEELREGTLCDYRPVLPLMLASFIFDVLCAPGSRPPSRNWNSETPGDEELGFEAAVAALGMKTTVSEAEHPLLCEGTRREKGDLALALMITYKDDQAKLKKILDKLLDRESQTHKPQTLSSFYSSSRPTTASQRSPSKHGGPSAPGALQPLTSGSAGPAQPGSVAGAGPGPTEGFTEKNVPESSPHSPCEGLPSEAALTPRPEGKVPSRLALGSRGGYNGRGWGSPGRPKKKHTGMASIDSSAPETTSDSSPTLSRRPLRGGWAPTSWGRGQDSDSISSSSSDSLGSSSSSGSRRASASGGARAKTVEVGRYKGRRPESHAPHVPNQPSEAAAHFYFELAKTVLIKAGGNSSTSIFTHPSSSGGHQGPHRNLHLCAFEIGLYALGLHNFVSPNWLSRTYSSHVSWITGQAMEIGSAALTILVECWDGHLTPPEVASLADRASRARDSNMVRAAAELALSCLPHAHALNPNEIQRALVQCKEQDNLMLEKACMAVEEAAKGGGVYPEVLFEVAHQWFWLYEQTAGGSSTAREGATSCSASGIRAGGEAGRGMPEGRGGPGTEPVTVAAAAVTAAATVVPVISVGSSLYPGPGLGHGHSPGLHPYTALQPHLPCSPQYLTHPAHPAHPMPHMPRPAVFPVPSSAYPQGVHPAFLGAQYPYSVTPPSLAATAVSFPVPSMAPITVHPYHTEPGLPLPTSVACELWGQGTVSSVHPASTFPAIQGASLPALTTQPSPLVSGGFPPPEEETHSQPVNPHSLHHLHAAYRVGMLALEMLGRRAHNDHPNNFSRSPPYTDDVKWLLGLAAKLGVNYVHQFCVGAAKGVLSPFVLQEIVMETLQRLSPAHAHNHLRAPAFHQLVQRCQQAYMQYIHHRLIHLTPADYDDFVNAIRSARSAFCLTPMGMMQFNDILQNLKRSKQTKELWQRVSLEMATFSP
inactive: vemurafenib -0.173 | barasertib 0.22 | [4] 0.039 | [1] 0.038 | [5] -0.094 | [6] -0.071 | saracatinib 0.018 | sotrastaurin 0.039 | alvocidib 0.078 | Tubastatin A 0.149 | [2] -0.171 | defactinib 0.088 | [3] -0.226 | encorafenib 0.035 | [7] -0.071 | alisertib -0.034 | gefitinib -0.073

VPS72 (UniProt Q15906)
Sequence of UniProt Q15906 (Q15906 whole entry, looked up): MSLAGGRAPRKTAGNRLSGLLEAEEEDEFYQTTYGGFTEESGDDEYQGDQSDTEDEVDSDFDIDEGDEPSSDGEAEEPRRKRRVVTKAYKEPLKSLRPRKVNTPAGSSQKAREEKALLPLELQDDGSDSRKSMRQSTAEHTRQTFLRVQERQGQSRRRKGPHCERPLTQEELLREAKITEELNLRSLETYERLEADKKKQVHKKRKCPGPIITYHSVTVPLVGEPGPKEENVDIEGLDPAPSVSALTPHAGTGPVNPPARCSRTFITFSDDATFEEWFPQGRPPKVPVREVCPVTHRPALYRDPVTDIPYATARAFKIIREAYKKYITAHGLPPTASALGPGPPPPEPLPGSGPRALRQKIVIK
inactive: vemurafenib 0.054 | [8] -0.139 | [4] -0.009 | volasertib 0.162 | [1] 0.021 | [5] 0.056 | [6] 0.078 | saracatinib 0.04 | sotrastaurin 0.024 | alvocidib 0 | Tubastatin A 0.028 | [2] 0.041 | defactinib -0.078 | [3] -0.02 | encorafenib -0.016 | [7] -0.134 | alisertib -0.058 | [9] -0.017 | gefitinib -0.108

ZBTB40 (UniProt Q9NUA8)
Sequence of UniProt Q9NUA8 (Q9NUA8 whole entry, looked up): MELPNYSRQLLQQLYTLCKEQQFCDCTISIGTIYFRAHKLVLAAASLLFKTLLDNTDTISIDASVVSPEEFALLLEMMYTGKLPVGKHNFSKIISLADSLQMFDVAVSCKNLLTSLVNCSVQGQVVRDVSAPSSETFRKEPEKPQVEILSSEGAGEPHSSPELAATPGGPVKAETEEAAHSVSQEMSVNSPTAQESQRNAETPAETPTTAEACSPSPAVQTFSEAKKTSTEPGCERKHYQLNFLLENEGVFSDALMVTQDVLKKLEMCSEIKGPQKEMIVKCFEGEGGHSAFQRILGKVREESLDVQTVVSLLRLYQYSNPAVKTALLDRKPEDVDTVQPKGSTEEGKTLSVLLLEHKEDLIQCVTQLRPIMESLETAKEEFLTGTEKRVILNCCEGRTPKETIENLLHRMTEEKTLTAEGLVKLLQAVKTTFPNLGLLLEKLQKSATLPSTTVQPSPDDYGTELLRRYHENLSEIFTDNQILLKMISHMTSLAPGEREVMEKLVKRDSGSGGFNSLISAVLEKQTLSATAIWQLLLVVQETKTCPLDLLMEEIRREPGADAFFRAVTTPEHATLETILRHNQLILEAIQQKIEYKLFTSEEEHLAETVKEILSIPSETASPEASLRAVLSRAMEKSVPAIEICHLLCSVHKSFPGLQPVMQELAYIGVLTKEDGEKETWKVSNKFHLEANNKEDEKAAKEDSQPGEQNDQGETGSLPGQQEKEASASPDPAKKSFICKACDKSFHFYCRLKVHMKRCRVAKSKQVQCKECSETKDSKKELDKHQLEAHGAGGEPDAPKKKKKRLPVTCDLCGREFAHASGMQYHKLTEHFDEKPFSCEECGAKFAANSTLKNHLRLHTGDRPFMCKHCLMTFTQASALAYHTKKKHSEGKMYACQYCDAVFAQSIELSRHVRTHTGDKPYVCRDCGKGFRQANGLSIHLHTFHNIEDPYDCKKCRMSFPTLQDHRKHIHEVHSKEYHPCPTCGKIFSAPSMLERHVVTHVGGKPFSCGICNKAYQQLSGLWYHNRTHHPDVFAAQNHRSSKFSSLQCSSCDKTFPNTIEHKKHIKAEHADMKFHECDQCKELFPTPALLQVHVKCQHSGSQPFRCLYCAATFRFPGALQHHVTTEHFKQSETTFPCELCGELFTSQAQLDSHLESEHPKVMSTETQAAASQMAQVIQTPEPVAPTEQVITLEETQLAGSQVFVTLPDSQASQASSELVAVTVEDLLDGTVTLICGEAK
inactive: vemurafenib 0.06 | [8] -0.076 | volasertib 0.029 | [1] -0.014 | [5] -0.127 | [6] 0.095 | saracatinib -0.017 | sotrastaurin -0.012 | alvocidib 0.09 | Tubastatin A -0.089 | [2] 0.03 | defactinib -0.032 | [3] 0.048 | alisertib -0.187 | [9] -0.038 | gefitinib -0.246

URGCP (UniProt Q8TCY9)
Sequence of UniProt Q8TCY9 (Q8TCY9 whole entry, looked up): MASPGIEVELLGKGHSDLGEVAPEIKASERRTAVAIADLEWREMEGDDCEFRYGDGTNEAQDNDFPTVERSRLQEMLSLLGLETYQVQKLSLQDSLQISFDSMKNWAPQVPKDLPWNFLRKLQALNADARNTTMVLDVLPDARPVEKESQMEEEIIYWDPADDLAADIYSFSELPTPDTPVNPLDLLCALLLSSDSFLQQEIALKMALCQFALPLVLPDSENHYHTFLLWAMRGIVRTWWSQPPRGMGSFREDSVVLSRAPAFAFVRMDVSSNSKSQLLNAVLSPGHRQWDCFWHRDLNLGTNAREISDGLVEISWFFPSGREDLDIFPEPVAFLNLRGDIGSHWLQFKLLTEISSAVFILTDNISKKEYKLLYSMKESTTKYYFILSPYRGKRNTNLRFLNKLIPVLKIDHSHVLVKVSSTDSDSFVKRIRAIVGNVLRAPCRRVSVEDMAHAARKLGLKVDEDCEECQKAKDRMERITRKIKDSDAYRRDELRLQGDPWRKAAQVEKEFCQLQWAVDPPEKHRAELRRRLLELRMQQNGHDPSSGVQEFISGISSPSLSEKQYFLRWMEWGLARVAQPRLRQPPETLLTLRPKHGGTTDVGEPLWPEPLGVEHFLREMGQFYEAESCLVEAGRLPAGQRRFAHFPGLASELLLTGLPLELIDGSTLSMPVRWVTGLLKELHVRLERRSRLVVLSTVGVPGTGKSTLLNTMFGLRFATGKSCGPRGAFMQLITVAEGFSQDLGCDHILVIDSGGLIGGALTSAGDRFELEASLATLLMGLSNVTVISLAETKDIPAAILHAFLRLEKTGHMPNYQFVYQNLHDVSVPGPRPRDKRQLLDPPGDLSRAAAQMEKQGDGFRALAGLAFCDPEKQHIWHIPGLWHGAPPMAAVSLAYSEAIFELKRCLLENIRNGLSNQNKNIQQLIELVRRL
inactive: vemurafenib 0.191 | barasertib -0.023 | [1] -0.069 | saracatinib 0 | Tubastatin A 0.168 | defactinib -0.19 | [3] -0.005 | alisertib 0.003 | gefitinib 0.006

Source: the supplement of paper PMC10849652
